SUMO Mot1 rescue – blocks SUMOylation pathway, rescuing yeast Mot1-301 growth | S. cerevisiae Mot1-301 growth rescue, ATP luminescence, 38.5C; percent above DMSO median, 100 means doubled | growth rescue, % at 18.8 µM | 1% of 320,000 active;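 active = every valid replicate shows activation above 250% relative to neutral control wells; inactive = the rest, any valid replicate at or below 250%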;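 also: OY570 slx delta 5 strain wells were the positive control but not used for scaling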
SKN-1 inh – C. elegans SKN-1 inhibition; C. elegans VP596 Pgst-4::GFP/RFP ratio, acrylamide-induced, 24 h; inhibition, % at 21.8 µM; 0.49% of 360,000 active; AID 624304;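 active = interference check ratio from 0.5 to 1.5 plus GFP to RFP signal ratio inhibition reaching or exceeding a fixed threshold, cut at about 30% in these data, passing the limit was not always enough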
Efflux pump mplx – inhibitors of Candida antifungal efflux pumps expressed in yeast; 0.44% of 330,000 active; AID 485275; S. cerevisiae Candida pump triplex, Nile Red efflux; inhibition, % at 10 µM;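 active = plate passing quality check with inhibition over a set limit, or well fluorescence over plate mean plus 4 SD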;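 also: Nile Red retained in pooled yeast measured as flow cytometry median fluorescence; 0% = buffer negative control and 100% = Enniatin B positive control; higher means more Nile Red kept so more efflux inhibition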
HGIII-sPLA2 inh – Inhibits HGIII-sPLA2 liposome hydrolysis, primary screen; AID 743126; Q9NZ20; 0.56% of 370,000 active; QFRET BODIPY PC-A2 liposome hydrolysis, fluorescence; inhibition, % at 12.2 µM;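 active = inhibition above mean plus 3 SD of compounds lying within the high and low control bounds, cut at about 19% in these data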;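 also: 0% = median of test compound wells and 100% = no enzyme DMSO wells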
Target sequence (Q9NZ20 whole entry, looked up): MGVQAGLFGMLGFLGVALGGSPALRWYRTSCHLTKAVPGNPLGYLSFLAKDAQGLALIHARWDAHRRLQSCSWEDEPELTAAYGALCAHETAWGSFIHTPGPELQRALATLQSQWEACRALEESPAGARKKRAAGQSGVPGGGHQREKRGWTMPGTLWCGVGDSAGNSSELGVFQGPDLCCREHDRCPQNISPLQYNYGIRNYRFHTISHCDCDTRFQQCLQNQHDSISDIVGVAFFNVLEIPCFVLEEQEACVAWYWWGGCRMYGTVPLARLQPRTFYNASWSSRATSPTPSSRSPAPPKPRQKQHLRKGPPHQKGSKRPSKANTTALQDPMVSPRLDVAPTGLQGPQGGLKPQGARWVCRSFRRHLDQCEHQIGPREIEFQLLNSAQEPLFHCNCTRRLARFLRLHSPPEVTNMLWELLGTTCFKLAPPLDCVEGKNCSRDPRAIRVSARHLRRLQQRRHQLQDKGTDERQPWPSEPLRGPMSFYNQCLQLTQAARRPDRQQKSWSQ
hGIII sPLA2 conf – human GIII-sPLA2 inhibition, confirmation | shares compounds with HGIII-sPLA2 inh | recombinant hGIII-sPLA2, BODIPY PC-A2 QFRET fluorescence | inhibition, % at 12.2 µM | 34% of 2,000 active;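 active = mean inhibition across triplicates above the hit cutoff set in the earlier primary screen, cut at about 19% in these data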;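 also: 0% = enzyme with DMSO and 100% = DMSO wells lacking enzyme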
BODIPY interf – optically interferes with 535nm fluorescence in sPLA2 counter-screen; AID 743282; 8.5% of 2,000 active; BODIPY FL product fluorescence interference, QFRET; shares compounds with HGIII-sPLA2 inh; inhibition, % at 12.2 µM;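 active = average inhibition above the solvent-only control mean plus 3 SD, cut at about 6% in these data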;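 also: 0% = DMSO with substrate plus product and 100% = DMSO with substrate alone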
BODIPY interf DR – interferes with 535nm fluorescence in dose response counter-screen. AID 743455. shares compounds with HGIII-sPLA2 inh. IC50, µM. 240 tested, under 10 active. BODIPY FL product fluorescence interference, cell-free;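 active = IC50 at or below 10 µM; inactive = IC50 above 10 µM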
Numbers without * were called inactive; i = inactive; . = no result given; ! = not confirmed by another sample. Shown are actives, neighbours in structure and some others; about 2.2% of the full set was active somewhere.

SMILES	SUMO Mot1 rescue	SKN-1 inh	Efflux pump mplx	HGIII-sPLA2 inh	hGIII sPLA2 conf	BODIPY interf	others
Cc1nc2c(C)cccn2c1/C(O)=C1\C(=O)C(=O)N(CCN(C)C)C1c1ccccc1 (configuration not stated)	12	7	0	20*	6	0
CCOC(=O)N1CCN(C(=O)C[C@@H]2C[C@@]3(C(=O)OC)CC(C)(C)CC=C3N(CCc3ccc(OC)c(OC)c3)C2=O)CC1	.	12	.	-6	.	.
COc1ccc(C(=O)NC(=S)NNC(=O)[C@H]2C[C@@H]2c2ccccc2)cc1OC	-14	-3	0	21*	40*	-21	BODIPY interf DR=>122
CN(C)c1ccc(/C=N/NC(=S)NCc2ccco2)cc1	10	18	0	26*	14	-4
COc1ccc(CNC(C)CCc2ccccc2)cc1 (configuration not stated)	-2	10	0	20*	9	-16
CCn1cc(CNC(=O)c2c(-c3c(Cl)cccc3Cl)noc2C)c(C)n1	-18	2	0	21*	0	-1
O=c1c2ccccc2[nH]c(=S)n1Cc1cccnc1	2	10	0	20*	11	-5
O=C(c1cccnc1Cl)N1CCC(Oc2cccnc2)CC1	.	.	.	14	.	.
COc1ccccc1C(=O)N/C(=C\c1cn(S(=O)(=O)N(C)C)c2ccccc12)C(=O)NCCCN1CCOCC1	-9	-7	0	2	.	.
Cc1ccc(C)c(-n2c(-c3ccco3)n[nH]c2=S)c1	-6	-2	0	21*	21*	3
Cc1nn(C)c(-c2n[nH]c(=S)n2Cc2ccco2)c1Cl	5	13	0	20*	22*	-1
CC(C)(N[C@@H](Cc1c[nH]c2ccccc12)C(=O)NCC(c1ccccc1)c1ccccc1)C(=O)NC1CCCCC1	.	.	.	-97	.	.
c1ccc(C2(CN3CCNC[C@H]3Cc3cccc4ccccc34)CC2)cc1	28	-14	0	23*	6	-40
COC(=O)C1=NN(c2cccc(C)c2)C2C(=O)N(c3ccccc3OC)C(=O)C12 (configuration not stated)	-2	-8	0	20*	-2	-2
C=CCn1c(=S)[nH]c2ccc(Br)cc2c1=O	.	26	0	20*	21*	2
CCC1SC2=NC(C)=C(C(=O)OC)C(c3ccc(C(=O)OC)cc3)N2C1=O (configuration not stated)	-20	7	0	-18	.	.
O=S(=O)(O)c1ccc(O)c2cc(Nc3ccccc3)ccc12	.	2	.	25*	11	1
COc1cccc2sc(N3CCN(C(=O)c4ccc([N+](=O)[O-])o4)CC3)nc12	-7	2	0	.	.	.
Nc1[nH]nc2nnc(-c3c(-c4ccccc4)nn4ccccc34)cc12	.	.	.	22*	9	-3
COCCNc1nc(NCc2cnc(C)cn2)c2sccc2n1	.	6	.	22*	-2	-7
Cc1ccc(-c2csc(N3CCN(c4cc5c(cc4Cl)nc(C(C)N)n5CCCO)CC3)n2)cc1 (configuration not stated)	127	-2	0	23*	20*	-3
CN(Cc1ccccc1)S(=O)(=O)c1ccc(NC(=O)C2CCCO2)cc1 (configuration not stated)	-21	9	0	23*	-5	-14
CC(Oc1ccccc1F)c1nnc(SCC(=O)NCc2ccc3c(c2)OCO3)o1 (configuration not stated)	-2	-15	0	84*	-1	-5
O=S(=O)(NNc1ccc(Cl)nn1)c1ccc(F)cc1	53	-1	0	19*	15	8.3*
CC(SCC(=O)NC12CC3CC(CC(C3)C1)C2)C(=O)O (configuration not stated)	3	12	0	24*	-2	-4
SMILES	SUMO Mot1 rescue	SKN-1 inh	Efflux pump mplx	HGIII-sPLA2 inh	hGIII sPLA2 conf	BODIPY interf	others
CCN(CC)C(=O)/C=C/c1ccccc1	70	19	0	20*	-3	-4
COc1cc(C(=O)NNC(=S)NC(=O)c2ccc(Cl)cc2)cc(OC)c1OC	-14	5	0	26*	30*	-24	BODIPY interf DR=>122
COc1ccc(C(=O)C(=O)N2CCN(C(=O)c3cc(C(F)(F)F)cc(C(F)(F)F)c3)CC2)cc1OC	.	.	.	9	.	.
COc1cc(OC)c(C2Nc3cccc4cccc(c34)N2)c(OC)c1	-9	7	0	22*	37*	-3	BODIPY interf DR=>122
CCOC(=O)N1CCN(C(=O)c2cn(CC)c3ccc(S(=O)(=O)N4CC(C)CC(C)C4)cc3c2=O)CC1 (configuration not stated)	4	21	0	-1	.	.
Cc1ccc(C2/C(=C(\O)c3c(C)nc4c(C)cccn34)C(=O)C(=O)N2CCN(C)C)o1 (configuration not stated)	.	16	.	7	.	.
COC(=O)N1C[C@H](O)[C@H](O)C[C@@H]1c1ccccc1Br	.	.	.	2	.	.
Cc1ccc(F)cc1NC(=S)NCCc1ccccc1	6	4	0	22*	20*	-5
Cc1ccc(Nc2c(-c3ccc(N4CCOCC4)cc3)nc3ncccn23)cc1C	i	19	0	4	.	.
CN1C=CC(=O)[C@@H](OC(=O)Nc2ccc(Br)cc2)[C@H]1c1ccccc1Br	.	-5	.	-14	.	.
COC(=O)c1c(NC(=O)C(C)C)sc(C(=O)N2CCOCC2)c1C	-6	11	0	-2	.	.
CC(=O)C1=C(C)Nc2ncnn2C1c1ccc(F)cc1 (configuration not stated)	20	0	0	22*	11	-5
CCC(=O)OCC(=O)[C@@]1(OC(=O)CC)[C@@H](C)C[C@H]2[C@@H]3CCC4=CC(=O)C=C[C@]4(C)[C@@]3(Cl)[C@@H](O)C[C@@]21C	17	3	0	-29	.	.
S=C1NCN(C2CCCCC2)CN1CCc1ccccc1	-9	13	0	22*	20*	-9
Nc1ccc2nc(-c3ccc(N)c(Cl)c3)[nH]c2c1	-3	-2	0	21*	9	0
Cc1ccc(C(OC(=O)c2ccco2)C(=O)NC(C)(C)C)cc1 (configuration not stated)	43	-2	0	-1	.	.
CCc1ccc(S(=O)(=O)NCc2csc(C)n2)s1	-11	0	0	22*	-2	-5
CC(C)(C)c1ccc(C#C[C@@H]2C=C[C@@H](O)[C@@H](CO)O2)cc1	.	.	.	20*	-2	-12
Cc1ccnc(NC(c2ccccc2)c2ccc3cccnc3c2O)c1 (configuration not stated)	.	-10	.	16	.	.
S=C(Nc1cccc(Cl)c1)OC1CCC12CCC(c1ccccc1)CC2 (configuration not stated)	.	.	.	-1	.	.
Cc1ccc2[nH]c(-c3cccc(N)c3)cc2c1	-29	9	0	25*	4	4
COc1ccc(Cn2ccc3ccc(-c4ccc5ccn(Cc6ccccc6F)c5c4)cc32)cc1	.	.	.	20*	13	5

Bioassay records as filed in PubChem.
